# DT40 TDP1 no CPT – qHTS for Inhibitors of human tyrosyl-DNA phosphodiesterase 1 (TDP1): qHTS in cells in absence of CPT | Potency, µM (series often up to 46.2 µM), for the others: at the top dose activity change, negative = growth inhibition, actives largely listed as inhibitors | DT40 Tdp1-/- hTDP1 cells, no CPT, ATP luminescence, 48 h | 420,000 tested, 15% active; further: potency means the concentration at half of the fitted maximal effect; on the % scale 0 is the no-effect control and ±100 the full control effect; nearly all actives have a fitted effect of over 55% in size
#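 Chicken DT40 Tdp1-/- cells complemented with human TDP1, screened without camptothecin (DMSO vehicle only), 400 cells/well. Compounds pin-transferred, cells incubated at 37 °C for at least 48 hr. Growth read as ATP-dependent luminescence (CellTiter-Glo, 30 min at RT).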
# ClpP mod – qHTS Assay for Activators of ClpP | AID 651965, 2013 | 340,000 tested, 1.9% active | purified B. subtilis ClpP, FRET peptide cleavage, 20 min | Potency, µM (series often up to 57.5 µM), for inactives: at the highest dose activity change, negative = active; active means well fitted falling curve with a large enough effect; inconclusive means small, poorly fitted or top-dose-only effect; inactive means no such curve, though single readings can be large or run the other way; further: potency means the concentration at half of the fitted maximal effect; the source files actives as falling curves though it sought activators and does not explain the sign; nearly all actives have a fitted effect of over 65% in size
# Target sequence (P80244 whole entry, looked up): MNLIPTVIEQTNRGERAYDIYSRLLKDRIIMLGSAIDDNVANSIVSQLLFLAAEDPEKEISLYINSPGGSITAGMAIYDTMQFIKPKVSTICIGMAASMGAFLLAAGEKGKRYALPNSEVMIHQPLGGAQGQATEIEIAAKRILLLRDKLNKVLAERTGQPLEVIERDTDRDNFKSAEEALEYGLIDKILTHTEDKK
#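 FRET quenching reversal measured ClpP activation: 10 microg/mL B. subtilis ClpP at pH 8 with the FRET-FV decapeptide, read at 430 nm after 320 nm excitation. The 20-min minus 0-min signal was scaled between DMSO/no-enzyme wells and ADEP (5.8 microM final).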
# DT40 TDP1 CPT – DT40-hTDP1 cell growth loss with CPT; Potency, µM (highest dose often 46.2 µM), for the others: top-dose activity change, negative = growth inhibition, hits mostly inhibitors; chicken DT40 Tdp1-/-;hTDP1 cells + 20 nM CPT, ATP luminescence, 48 h; 420,000 tested, 12% active; AID 686979; further: potency means the concentration at half of the fitted maximal effect; on the % scale 0 is the no-effect control and ±100 the full control effect; nearly all actives have a fitted effect of over 55% in size
#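 Chicken DT40 Tdp1-/- cells complemented with human TDP1, 400 cells/well, exposed to compounds plus 20 nM camptothecin for at least 48 h at 37 C; viability read as ATP content by CellTiter-Glo luminescence.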
# DRD3 agonist – D3 dopamine receptor (human) agonism. D3R DiscoveRx beta-arrestin cells, luminescence, 90 min. max activation, %. 410,000 tested, 0.58% active. AID 652048; in the data active means max activation above about 30%; further: 0% is about no effect
# Target sequence (P35462 whole entry, looked up): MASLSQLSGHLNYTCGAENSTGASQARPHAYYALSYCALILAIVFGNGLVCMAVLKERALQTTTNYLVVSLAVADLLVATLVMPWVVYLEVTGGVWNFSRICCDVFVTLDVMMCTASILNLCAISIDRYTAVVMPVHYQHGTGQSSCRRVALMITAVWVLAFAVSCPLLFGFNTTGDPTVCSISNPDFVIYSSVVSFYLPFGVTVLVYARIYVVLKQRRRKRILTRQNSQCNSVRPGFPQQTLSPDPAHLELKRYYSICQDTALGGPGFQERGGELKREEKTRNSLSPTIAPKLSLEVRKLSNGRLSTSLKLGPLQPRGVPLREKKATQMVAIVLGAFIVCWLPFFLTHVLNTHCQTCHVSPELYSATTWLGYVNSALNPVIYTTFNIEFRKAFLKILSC
#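 Agonist mode: compounds and dopamine controls were applied to plated cells for 90 min at 37 degrees C after an overnight attachment at 1500 cells/well. Luminescent read-out followed 30 - 60 minutes at room temperature with DiscoveRx detection reagent.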
# D3 antag – blocks the human D3 dopamine receptor | 360,000 tested, 2.5% active | P35462 | D3R cells, DiscoveRx beta-arrestin luminescence, antagonist mode; hits give low values | max response, negative = inhibition, % | AID 652054; in the data active means max response below about -50%; inconclusive means no clear call, values can overlap the other calls; further: on the % scale 0 is the no-effect control and ±100 the full control effect
#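 Cells plated overnight at 1500 cells/well, then exposed to library compounds with dopamine controls for 90 minutes at 37 degrees C. DiscoveRx reagent added for 30–60 minutes at room temperature; luminescence read, quantitative HTS format.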
# IL1B secr inh – blocks inflammasome-driven IL-1 beta release; activity change, % at 57.5 µM; 360,000 tested, 4.7% active; THP-1 LPS/ATP IL-1B secretion, AlphaLISA, 16 h; hits give low values; in the data active means activity change below about -50%; inconclusive means mostly about -30% to -49%; further: on the % scale 0 is the no-effect control and ±100 the full control effect
#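 THP-1 cells pretreated 1 hr with compounds (up to 57.5 uM final), then stimulated with LPS (250 ng/mL final) plus ATP (1.25 mM final); secreted IL-1B measured by AlphaLISA after 16 hr, decreased signal indicating inhibition.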
# Active calls of the source: *; ? = inconclusive; . = not tested or not shown; [ ] = another dose, or the depositor's remark. Most compounds without a hit are left out; they make up all but 21% or so of the library. Unless noted, the call rests on the fitted dose curve; in most records, active means well fitted inhibition curve with a large enough effect; inconclusive means small, poorly fitted or top-dose-only effect; inactive means flat fitted curve, though single readings scatter.
SMILES,DT40 TDP1 no CPT,ClpP mod,DT40 TDP1 CPT,DRD3 agonist,D3 antag,IL1B secr inh
O=C(Nc1ccc(Cl)c(Cl)c1)Nc1ccccc1C(=O)O,-15%,.,-10%,6,-7,-1
O=C(Nc1ccc2oc(-c3ccncc3)nc2c1)c1ccccc1F,-11%,111%,-6%,1,-3,-15
COc1cc(NC(=O)CN(C)Cc2cccc(F)c2)c(C)cc1[N+](=O)[O-],21µM*,0%,?,3,12,3
CSc1ccc(CCNC(=O)CN2C(=O)c3cccnc3Oc3ccc(C)cc32)cc1,29µM*,-2%,?,-13,14,-18
O=C(Nc1cccc(S(=O)(=O)Nc2ccccc2F)c1)c1ccco1,-27%,-2%,-29%,-2,-7,-10
COc1ccc(/C=C/C(=O)NC(C)C)cc1Br,-5%,-3%,17%,-5,-10,-10
Cc1ccc2cc(CN(CCN3CCOCC3)C(=O)NCc3ccccc3)c(=O)[nH]c2c1C,?,?,?,3,-9,-22
O=C1CSC(c2ccccc2F)N1CCN1CCCCC1 (configuration not stated),-17%,-1%,-4%,-6,-86*,12
CCc1ccc2c(CC(=O)Nc3cccc(S(=O)(=O)N4CCOCC4)c3)coc2c1,?,-4%,-10%,-4,-21,-17
Cc1ccc(-c2cn(-c3ccccc3)c3[n+]2CCCS3)cc1,0.37µM*,0%,0.65µM*,0,?,-63*
Cc1ccc(NC(=O)CN2CCCCCC2)cc1[N+](=O)[O-],-12%,.,1%,1,7,-3
CC(C)(C)OC(=O)N1CCC(c2c(C(=O)NCCN3CCc4ccccc4C3)cnn2-c2ccc(F)cc2)CC1,?,-5%,?,-28,.,.
O=C(Cn1c(C(=O)OCCO)cc2ccccc21)c1ccccc1,?,-1%,8.2µM*,-5,9,21
O=C(OC(C(=O)Nc1cc(Cl)cc(Cl)c1)c1ccccc1)C1=COCCO1 (configuration not stated),18µM*,1%,?,2,19,-51*
CC[C@]12c3[nH]c4cc(-c5ccco5)ccc4c3CCN1C(=O)[C@@H](CC(=O)NCCCn1ccnc1)C[C@@H]2C(=O)N1CCN(C(=O)C2CC2)CC1,1%,4%,3%,8,0,0
Cc1ccc(C)c(NC(=O)CN(C)C(=O)c2cc3c(s2)CCCCC3)c1,?,1%,?,13,-4,13
COc1ccc(OC)c(CNn2c(-c3cccc(C)c3)nc3ccccc3c2=O)c1,?,-3%,?,10,6,-4
O=C(C1CCC(CNS(=O)(=O)c2cccs2)CC1)N1CCN(c2ccc(F)cc2)CC1 (configuration not stated),21µM*,.,?,45*,138,?
CC(=O)c1ccc(OCc2cn(CC(=O)c3ccc(O)cc3)nn2)c(C)c1,1%,1%,3%,-6,-24,18
COC(=O)c1cc(C)cc(=O)o1,-4%,-1%,-3%,4,17,-8
COc1ccc(C(=O)N2CCCC2(C#N)c2ccccc2)cc1[N+](=O)[O-] (configuration not stated),10µM*,2%,18µM*,2,31,0
CCCCOc1ccc(C(=O)CCN2CCOCC2)cc1,6.5µM*,.,5.2µM*,-10,?,-104*
COc1ccccc1C(CNC(=O)CNC(=O)c1ccc(C)c(C)c1)N1CCCC1 (configuration not stated),-12%,-3%,-5%,-9,5,-26
CCOC(=O)c1noc2ncn(CC(=O)O)c(=O)c12,?,16%,?,2,.,.
O=C(/C=C/c1c(Cl)nc2ccccn12)N1CCN(c2ccc(F)cc2)CC1,26µM*,.,?,-3,0,77
SMILES,DT40 TDP1 no CPT,ClpP mod,DT40 TDP1 CPT,DRD3 agonist,D3 antag,IL1B secr inh
Cc1ccc(C(=O)Nc2cccc(-c3nc(CNC(=O)c4ccc5ccccc5n4)c(C)o3)c2)s1,16µM*,.,?,.,.,.
Cc1snnc1C(=O)NC(=S)Nc1ccccc1,13µM*,.,-29%,-10,-24,14
COc1ccc(C)cc1NC(=O)CSc1nnc(-c2cc3cccc(OC)c3o2)n1N,16µM*,0%,?,-7,38,63
CCOC(=O)c1c(NC(=O)CCN2CCOCC2)sc(C)c1-c1ccccc1,23µM*,.,21µM*,-5,-4,-78*
O=C(NCc1ccccc1)C(c1cccc2ccccc12)n1c(=O)c(-c2ccccc2)nc2ccccc21 (configuration not stated),?,-10%,13µM*,7,9,-4
Cc1cccc(N2CCN(C3C(=O)Nc4ccccc4-n4nnnc43)CC2)c1C (configuration not stated),7.3µM*,-3%,12µM*,3,24,29
Brc1ccc(C2=CC(c3cccs3)n3ncnc3N2)cc1 (configuration not stated),7.3µM*,32µM*,?,-1,?,-19
COc1ccc(CCN2C(=O)CS/C2=N/NC(=O)c2ccccc2F)cc1OC,?,0%,?,-3,-28,-2
CCc1nc2c(OCc3ccc(Cl)cc3)cccn2c1N(C)C(=O)C1CC1,?,-4%,?,-11,-5,-5
O=C(c1ccco1)N1CCN(CCCCOc2ccc(F)cc2)CC1,?,-8%,?,66*,2,28
CCOC(=O)c1c(C)[nH]c(C)c1S(=O)(=O)NCC(=O)NCc1cccc(Br)c1,-23%,1%,-22%,7,.,.
Cc1cccc2c1N(CCOc1ccccc1Cl)C(=O)C2=O,2.6µM*,2%,2.6µM*,-8,-9,-8
COc1ccc(NC(=O)CN2CCCN(S(=O)(=O)c3ccc(Br)cc3)CC2)c(OC)c1,23µM*,-3%,?,-3,.,.
c1ccc(CCNc2cnccn2)cc1,2%,4%,0%,-2,3,6
CC(C)(C)CN1CCC(Oc2cccc(C(=O)N3CCC[C@H]3CO)c2)CC1,15%,0%,-3%,-1,-8,0
COc1cc2c(NC3CCN(C)CC3)nc(N3CCCN(C)CC3)nc2cc1OCCCN1CCOCC1,11µM*,4%,7.9µM*,.,.,.
CC1CC(C)CN(C(=O)COC(=O)c2cc3ccccc3oc2=O)C1 (configuration not stated),-7%,35µM*,3%,0,13,0

# Screening data as filed in PubChem.
